Assay outcomes from PubChem BioAssay.
The list is not random: actives were taken first. Their share in the collection is about 12%.
G9a inh: qHTS Assay for Inhibitors of Histone Lysine Methyltransferase G9a; Histone-lysine N-methyltransferase EHMT2 (Homo sapiens), Q96KQ7; G9a H3K9 monomethylation, AlphaScreen, 2 h; Potency, µM (titrated, usually from 102 µM), usual class: inhibitors; 350,000 compounds, 8.8% hits; AID 504332, 2011; note: nearly all actives have a fitted effect of over 75% in size
Target sequence (Q96KQ7 913-1193 limits assumed): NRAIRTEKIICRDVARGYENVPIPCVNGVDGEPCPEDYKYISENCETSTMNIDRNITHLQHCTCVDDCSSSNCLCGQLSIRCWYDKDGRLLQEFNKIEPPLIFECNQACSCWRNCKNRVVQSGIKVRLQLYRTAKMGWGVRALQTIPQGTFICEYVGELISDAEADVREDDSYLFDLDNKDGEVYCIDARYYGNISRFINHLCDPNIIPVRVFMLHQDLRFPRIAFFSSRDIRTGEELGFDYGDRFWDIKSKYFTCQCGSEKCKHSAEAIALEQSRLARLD
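Methyltransferase reactions run at room temperature for 2 h (20 nM enzyme, 500 nM biotin-H3K9 peptide, 20 uM SAM) after a 15 min compound preincubation; product detected by AlphaScreen beads and anti-H3K9me1 antibody.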
HP1b chromo inh: HTS for Inhibitors of HP1-beta Chromodomain Interactions with Methylated Histone Tails; AlphaScreen HP1-beta / biotin-H3K9me3 peptide binding; Potency, µM (titrated, usually from 114 µM), actives largely listed as inhibitors; 390,000 compounds, 0.56% hits; AID 540317, 2011; note: nearly all actives have a fitted effect of over 70% in size
Target sequence (P83916 whole entry, looked up): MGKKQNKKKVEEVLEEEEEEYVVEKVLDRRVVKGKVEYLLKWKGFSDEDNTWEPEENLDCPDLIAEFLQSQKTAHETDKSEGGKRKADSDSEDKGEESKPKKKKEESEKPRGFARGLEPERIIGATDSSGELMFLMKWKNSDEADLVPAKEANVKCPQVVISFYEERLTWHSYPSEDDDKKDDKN
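HP1-beta protein (50 nM final) preincubated 30 min at room temperature with biotinylated H3(1-18)K9me3 peptide (50 nM) in PBS pH 7.4, 0.01% Tween-20, then compound added for 30 min. AlphaScreen streptavidin donor/nickel chelate acceptor beads (10 ug/mL final), 30 min dark, luminescence read.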
BAZ2B block: qHTS Assay for Inhibitors of BAZ2B | AID 504333, 2011 | 360,000 compounds, 4.4% hits | Potency, µM (titrated, usually from 114 µM), hits mostly inhibitors | Bromodomain adjacent to zinc finger domain protein 2B (Homo sapiens), Q9UIF8 | AlphaScreen BAZ2B-H3K14Ac peptide displacement; note: nearly all actives have a fitted effect of over 60% in size
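AlphaScreen luminescence quantifies BAZ2B engagement of H3K14Ac peptide; the protein and biotinylated peptide are both at 50 nM final, buffer PBS pH 7.4 with 0.01% Tween-20, all steps at room temperature.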
JMJD2A Tudor inh: qHTS Assay for Inhibitors of JMJD2A-Tudor Domain; Lysine-specific demethylase 4A (Homo sapiens), O75164; AlphaScreen JMJD2A-Tudor / H3K4me3 peptide binding; Potency, µM (highest dose often 114 µM), hits mostly inhibitors; 390,000 compounds, 4.4% hits; AID 504339, 2011; note: nearly all actives have a fitted effect of over 50% in size
Sfp PPTase inh: qHTS Assay for Inhibitors of Bacillus subtilis Sfp phosphopantetheinyl transferase (PPTase). Biochemical Sfp PPTase activity, qHTS. AID 1490, 2009. Potency, µM, usual class: inhibitors. 4'-phosphopantetheinyl transferase ffp (Bacillus subtilis), Q9F4F7. 310,000 compounds, 3.5% hits;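 note: the enzyme is Sfp with the accession as filed and its product quenches rhodamine fluorescence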
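Compounds were incubated with enzyme (final 15 nM) for 15 min at room temperature before substrate addition started the reaction. Fluorescence at 525 nm excitation, 598 nm emission was recorded immediately and after 30 minutes.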
L3MBTL1 block: qHTS Assay for the Inhibitors of L3MBTL1 | Lethal(3)malignant brain tumor-like protein 1 (Homo sapiens), Q9Y468 | AlphaScreen L3MBTL1–H3K9me1 peptide binding | Potency, µM (series often up to 57.1 µM), hits mostly inhibitors | 230,000 compounds, 0.66% hits | AID 485360, 2010; note: nearly all actives have a fitted effect of over 60% in size
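AlphaScreen assay: L3MBTL1 (50 nM final) was preincubated 30 min at room temperature with biotinylated H3(1-15)K9me1 peptide (75 nM final), then 30 min with library compounds; streptavidin donor and nickel chelate acceptor beads (10 ug/mL final) added, 30 min dark.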
A number is an active result; – = inactive; ? = inconclusive; · = no result shown; [ ] = another dose, or the depositor's remark. Calls come from the whole dose curve; as a rule, active = well fitted curve in the direction sought with a large enough effect; inconclusive = small, poorly fitted or top-dose-only effect, or another doubt; inactive = no such curve, though single readings can be large; an effect the other way counts as inactive or inconclusive.

SMILES	G9a inh	HP1b chromo inh	BAZ2B block	JMJD2A Tudor inh	Sfp PPTase inh	L3MBTL1 block
CCCNC(=O)c1noc2c1CCc1cc(OC)ccc1-2	–	–	–	–[11.4 µM]	–	·
CC1=CC(C)(C)NC(=S)N1c1ccc(C)cc1	–	–	–	–	–	–
CC(=O)Oc1cccc(N2C(=O)c3ccccc3C2=O)c1	–	–	–	–	–	–
Cc1ccc(-n2c(C)n[nH]c2=S)cc1	22µM	–	–	10µM	–	–
O=C(Nc1nnc(-c2ccco2)o1)c1ccc([N+](=O)[O-])s1	45µM	–	?	?	–	–
CCOc1ccc(NCc2nnc(SCc3ccc(Cl)cc3)n2-c2ccccc2)cc1	25.1µM	?	14.1µM	22.4µM	–	?
O=C(O)c1ccc(/C=N/NC(=S)NCCN2CCOCC2)cc1	–	–	–	32µM	50µM	–
CCOc1ccc(C(C)=O)cc1COc1ccc(-c2nnco2)cc1	·	–	50µM	–	–	·
Cc1cc(CNC(=O)Cn2nc(C)c([N+](=O)[O-])c2C)c2ccccc2n1	35.5µM	–	–	–	–	–
Nc1nnc(SCC(=O)OCC(=O)c2ccccc2)s1	–	–	–	–	–	–
Oc1c(Cl)cc(Cl)cc1C=Nc1ccccc1N1CCCC1	10µM	·	44.7µM	·	–	–
COC(=O)Nc1cc(C(=O)c2ccc(Cl)cc2Cl)c[nH]1	50µM	–	?	?	–	·
O=C(Cc1ccccc1)Nc1ccc(SC(F)F)cc1	–	–	–	–	–	–
O=[N+]([O-])c1ccc(O)c(/C=N/Nc2ccccc2Cl)c1	6.31µM	–	–	–[11.4 µM]	–	–
O=C(NNc1nc2c(F)cccc2s1)c1cc(=O)c2ccccc2o1	35.5µM	–	–	–	–	–
Cc1cnc(NC(=O)CN2C(=O)C3CC=CCC3C2=O)s1 (stereo unspecified)	–	–	·	56.2µM	–	–
CC(=O)NC1=C(NC2CCS(=O)(=O)C2)C(=O)c2ccccc2C1=O (stereo unspecified)	1.8µM	45µM	–	20µM	32µM	–
CCOc1cccc(NC(=O)C2CC(=O)N(C)C(=Nc3cccc(OC)c3)S2)c1 (stereo unspecified)	?	–	–	–	·	·
Cc1ccc(C(=O)NCCn2ccc3ccccc32)cc1[N+](=O)[O-]	–	–	·	79.4µM	–	·
Cc1nc2ccccc2c(=O)n1/N=C/c1ccco1	–	–	–	–	–	–
COc1ccc(-c2csc(NC(=S)NC(=O)c3cccs3)n2)cc1OC	31.6µM	–	?	–	31.6µM	–
CCOC(=O)c1sc2ccccc2c1S(=O)(=O)N1CCN(c2cccc(C)c2C)CC1	–	–	–	–	·	·
CCc1ccccc1NC(=O)CCS(=O)(=O)c1ccc(Br)cc1	50.1µM	?	79.4µM	?	–	·
CCCCc1cc2c(cn1)=C(OC(=O)CCC(=O)OC)C(C)(OC(=O)CC)C(=O)C=2 (stereo unspecified)	·	·	·	·	–	·
COc1cccc(/C=N/NC(=S)Nc2cccc(C(=O)O)c2)c1O	40µM	–	·	16µM	–	·
SMILES	G9a inh	HP1b chromo inh	BAZ2B block	JMJD2A Tudor inh	Sfp PPTase inh	L3MBTL1 block
CCOC(=O)C1=NN(c2ccccc2)C(=O)/C1=C\c1ccc(N(C)C)cc1	?	5.62µM	10µM	8.91µM	–	–
CN(C)S(=O)(=O)c1ccc2c(c1)N(CC(=O)N1CCN(c3ccccc3F)CC1)CCS2	–	–	–	–	·	·
O=[N+]([O-])c1cc(Cl)cc(C2=NCCN2)c1	35.5µM	–	–	–	–	·
CCO/C(C)=C1\C(=O)Nc2ccccc21	50µM	–	–	–	–	–
CC(C)NC(=O)CSc1nc2ccccc2c(=O)n1Cc1ccc(C(=O)NC(C)C)cc1	–	–	–	–	·	·
CCOC(=O)C1(C)C=C(Nc2ccc(OC)cc2)C(=O)N1c1ccccc1 (stereo unspecified)	?	–	–	–	·	·
O=C(CSc1ccc(Br)cc1)N1CCN(C(=O)c2ccco2)CC1	44.7µM	–	–	–	–	–
CCn1c(=O)cc(N2CCN(Cc3ccccc3)CC2)[nH]c1=O	–	–	–	–	–	–
Clc1cccc(CN2CCCCCC2)c1	11.2µM	–	?	39.8µM	–	–
COc1cc(C)ccc1OCCCCNCc1ccccc1	·	–	?	18µM	–	–
Cc1ccc(S(=O)(=O)c2ccccc2)cc1S	3.5µM	·	–	·	45µM	·
O=C(Cc1ccc(S(=O)(=O)N2CCOCC2)s1)N1CCN(S(=O)(=O)c2ccc(Cl)cc2)CC1	–[12.7 µM]	–	–	–	·	–
C[C@@H]1NC(=O)c2cc([N+](=O)[O-])cc(I)c2OCC[C@@H](C(=O)NC(CC(=O)O)C(N)=O)NC(=O)[C@H](CCC(=O)O)NC1=O (stereo partly specified)	35.5µM	–	–	?	–	?
COc1ccc(-n2c(=O)c3c4c(sc3n(CC(=O)N3CCCCC3C)c2=O)CCC4)c(OC)c1 (stereo unspecified)	–	–	–	–	·	·
Cc1cccc(NC(=S)N/N=C(\c2ccccc2)C(C)C)c1	·	–	–	–	–	–
O=C(CSc1ccc2nnc(-c3ccncc3)n2n1)Nc1nccs1	50µM	–	·	–	–	·
Cc1cccc(/N=C/c2c(O)c3ccccc3oc2=O)n1	–[12.7 µM]	–	–	–	–	·
C#CCOCCOCCOCCNc1nc(N2CCN(C(=O)C([C@@H](C)CC)n3cc(C(N)CC(C)C)nn3)CC2)nc(N2CCN(C(=O)[C@H](CCC(=O)O)n3cc(C(N)Cc4ccc(O)cc4)nn3)CC2)n1 (stereo partly specified)	?	–	?	79.4µM	–	–
NC(=O)CSc1nnc(-c2ccccn2)n1N	–	–	22µM	71µM	–	·
COC(=O)c1ccc(-n2c(C)cc(/C=N/n3cnnc3)c2C)cc1	56µM	–	?	–[11.4 µM]	–	–
S=c1[nH]nc(Cc2ccc(Br)cc2)n1/N=C/c1ccc(Cl)cc1	?	?	–	79.4µM	14.1µM	–[11.4 µM]
Cc1cc(C)cc(Nc2nc3ccccc3nc2-n2nc(C)cc2C)c1	–	–	–	–	·	·
CCc1ccc(S(=O)(=O)c2cn(C)c3cc(N4CCC(C)CC4)c(F)cc3c2=O)cc1	–	–	–	–	·	·
